Data reported in the supplement of paper PMC12532568.
Structures can show the parent of a compound that is named as a salt.

test system: Danio rerio larvae Tg(actc1b:ZsGreen-LC3), 3 dpf; test: LC3 puncta relative area vs vehicle, without NH4Cl (log2 fold change); higher = more autophagosomes; settings: 10 µM; treatment time 16 h; NH4Cl: none
Description: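 Transgenic Tg(actc1b:ZsGreen-map1lc3) zebrafish larvae (2 dpf) were treated for 16 h with Tocris library compounds at 10 µM (n = 12 larvae per compound). Skeletal-muscle LC3 puncta area relative to body area was measured by high-content confocal imaging before and after 4 h of 100 mM NH4Cl (autophagic flux), normalised to vehicle (DMSO), and reported as log2 fold change.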

SMILES | LC3 puncta (log2)
CC(C)NCC(O)c1ccc2ccccc2c1 (stereo not given) [Pronethalol hydrochloride] | 0.437
c1ccc(CN2CCC3(CCc4ccccc43)CC2)cc1 [L-693,403 maleate] | -0.0234
CC(C)CC(NC(=O)OCC1c2ccccc2-c2ccccc21)C(=O)O (stereo not given) | 0.0242
CC(C(O)c1ccc(O)cc1)N1CCC(Cc2ccccc2)CC1 (stereo not given) [Ifenprodil hemitartrate] | -0.219
CN(C)CCCSC(=N)N [Dimaprit dihydrochloride] | 0.203
CCCCCCN(CCCCCC)C(=O)Cc1c(-c2ccc(Cl)cc2)[nH]c2ccc(Cl)cc12 | 0.364
CC(Cc1ccc(O)c(O)c1)(NN)C(=O)O [(S)-(-)-Carbidopa] | 0.0108
CC1=C(/C=C/C(C)=C/C=C/C(C)=C/C(=O)O)C(C)(C)CCC1 [Retinoic acid] | 0.44
NC(=O)OCC(COC(N)=O)c1ccccc1 [Felbamate] | -0.737
S=C(S)N1CCCC1 [Pyrrolidinedithiocarbamate ammonium] | 0.439
Cc1ccc2c(c1)c1c3n2CCNC3CCC1 (stereo not given) [Pirlindole mesylate] | 0.028
O=[N+]([O-])c1cccc2cn[nH]c12 [7-Nitroindazole] | 0.16
O=C(O)c1cc(O)c2ccc(Cl)cc2n1 [7-Chlorokynurenic acid] | 0.0331
O=C(O)C1=CCNCC1 [Isoguvacine hydrochloride] | 0.169
CC#CCOC(=O)C1=CCCN(C)C1 [Arecaidine but-2-ynyl ester tosylate] | 0.463
CCCCOc1cc(CC2CNC(=O)N2)ccc1OC (stereo not given) | -0.122
CC12CC3CC(C)(C1)CC(N)(C3)C2 [Memantine hydrochloride] | 0.145
N[C@H](C(=O)O)c1ccc(O)c(C(=O)O)c1 [(S)-3-Carboxy-4-hydroxyphenylglycine] | 0.267
COc1cc2nc(N3CCN(C(=O)c4ccco4)CC3)nc(N)c2cc1OC [Prazosin hydrochloride] | -0.131
CCCC[C@@H](C=O)NC(=O)[C@H](CC(C)C)NC(=O)OCc1ccccc1 [Calpeptin] | 1.15

SMILES | LC3 puncta (log2)
CC(=O)N[C@@H](CC(=O)N[C@@H](CCC(=O)O)C(=O)O)C(=O)O [Spaglumic acid] | -0.106
CCN(CC)CCOC(=O)C1(c2ccc([N+](=O)[O-])cc2)CCCC1 [Nitrocaramiphen hydrochloride] | 0.254
O=S(=O)(c1cccc2c(Cl)cccc12)N1CCCNCC1 [ML 9 hydrochloride] | 0.232
O=[N+]([O-])c1cccc2c(Br)[nH]nc12 [3-Bromo-7-nitroindazole] | 0.159
O=C(OCCN1CCCCC1)c1c[nH]c2ccccc12 | 0.11
CCC(C)N(C)C(=O)c1cc2ccccc2c(-c2ccccc2Cl)n1 (stereo not given) | -0.0562
c1ccc2oc(C3=NCCN3)cc2c1 [2-BFI hydrochloride] | 0.0586
C/N=C(/NC#N)NCCSCc1csc(NC(=N)N)n1 [Tiotidine] | 0.383
CNC(=O)c1cc2c(cn1)[nH]c1ccccc12 | 0.13
CCOC(=O)C1=C[C@]2(CC)CCCN3CCc4c(n1c1ccccc41)[C@@H]32 [Vinpocetine] | 0.406
CSc1ccc2c(c1)C(N1CCN(C)CC1)Cc1ccccc1S2 (stereo not given) [Methiothepin maleate] | -0.425
O=C(OCCN1CCOCC1)C1(c2ccccc2)CCCCC1 [PRE-084 hydrochloride] | 0.215
Cc1noc(NS(=O)(=O)c2ccc(N)cc2)c1C [Sulfisoxazole] | 0.239
CC(C)NC[C@@H](O)COc1cccc2ccccc12 [(R)-(+)-Propranolol hydrochloride] | 0.00434
c1cc2c(cc1C1CCCCC1)c1c3n2CCNC3CCC1 (stereo not given) [Tetrindole mesylate] | 0.672
C1COC(NC(C2CC2)C2CC2)=N1 [Rilmenidine hemifumarate] | 0.278
O=C(O)c1cc(=O)c2ccccc2[nH]1 [Kynurenic acid] | 0.00327
CC(C)NC[C@H](O)COc1cccc2ccccc12 [(S)-(-)-Propranolol hydrochloride] | 0.355
NCC(O)(CS(=O)(=O)O)c1ccc(Cl)cc1 (stereo not given) [2-Hydroxysaclofen] | 0.46
CC(CCCCC(=O)Nc1ccc(C(F)(F)F)cc1)NCCc1cnc[nH]1 (stereo not given) [HTMT dimaleate] | 0.258
